In PubChem BioAssay (NCI):
About 83,000 compounds went through this panel and 20% of them were active in at least one assay; those are over-represented in the sample as a whole.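 Activity criterion: percent growth below 10, measured after cells in 96-well plates were exposed to a single compound concentration for 48 hours.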 Values without a mark were called inactive. Activity calls are given as the source filed them.

Assays:
Test in all cases: NCI-60 one-dose screen, 48 h (100 = growth as untreated, 0 = no growth, -100 = all killed)
Conditions in all cases: 10 µM unless noted
[1] = system: HCT-15 colon
[2] = system: HT29 colon
[3] = system: SNB-75 CNS
[4] = system: SNB-19 CNS
[5] = system: PC-3 prostate
[6] = system: SK-MEL-5 melanoma
[7] = system: UACC-62 melanoma
[8] = system: LOX IMVI melanoma
[9] = system: SK-MEL-28 melanoma

Row | SMILES | growth [1] [%] | growth [2] [%] | growth [3] [%] | growth [4] [%] | growth [5] [%] | growth [6] | growth [7] | growth [8] [%] | growth [9] [%]
1 | COc1cccc(-c2nc3sccn3c2-c2ccnc(NCCNS(=O)(=O)c3ccccc3)c2)c1 | 11.8 | 23.6 | 15.2 | 51.6 | 11.3 | -39.3% (active) | -31.3% (active) | 24 | 50
2 | Cc1nc2c3c(-c4ccccc4)c(-c4ccccc4)oc3ncn2n1 | 101 | 95.8 | 69.9 | 96.6 | 91.3 | 96.3% | 92.3% | 90.7 | 118
3 | COc1cc(/C=C/C(=O)c2c(C)oc3nc[nH]c(=O)c23)cc(OC)c1OC | 49.3 | 90.7 | 78 | 93.6 | 83.4 | 89.9% | 87% | 66.2 | 93.9
